In PubChem BioAssay AID1347416 (National Center for Advancing Translational Sciences (NCATS), 2020):
Hit rate of the full screen: of about 4,100 compounds, about 1,600 (39%) were called active. About 25% were inconclusive and are not listed. Calls come from the whole dose curve; as a rule, active = well fitted inhibition curve with a large enough effect; inconclusive = small, poorly fitted or top-dose-only effect; inactive = no such curve, though single readings can be large or run the other way. The list shows a part of the results.

test: qHTS Validation assay for Inhibitors of Plasmodium falciparum Dd2 growth in vitro; note: nearly all actives have a fitted effect of over 70% in size; conditions: P. falciparum Dd2 in RBCs, SYBR Green growth, 72 h; series mostly up to 28.7 µM
In short: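 P. falciparum Dd2-infected red blood cells (2.5% hematocrit, 0.3% parasitemia) grown 72 h at 37 °C under 5% O2 with compounds in a titration, 29 uM to 0.5 nM final. Growth read as SYBR Green-1 fluorescence after ~16 h lysis; artesunate 300 nM as positive control.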
Potency is the fitted concentration of half-maximal effect.

For `COc1ccc(-c2noc(N3CCN(c4ccc(C)cc4)C(C)C3)n2)cc1OC` (stereo not given), which Potency is on record?
The Potency was “inactive”.

With `Cc1ccc(NC(=O)c2ccc(NCCCN3CCC(C)CC3)c([N+](=O)[O-])c2)cc1F` as the compound, how does the Potency read?
The Potency was 6.68 µM (active).

For `COc1ccc(OC)c(C2CCN(c3ncncn3)C2)c1` (stereo not given), which Potency is on record?
Its Potency is “inactive”.

Which Potency does the source give for `CC(C)Cc1cc(CNc2nccc(-c3cc(C(=O)O)ccn3)n2)no1` here?
Its Potency is “inactive”.

For `Clc1cnccc1CN1CC(CNc2ccccc2)C2(C1)CN(c1ccccc1)C2` (stereo not given), which Potency is on record?
The Potency was 13.7 µM (active).

For `COc1ccc(C(=O)NC2(C(F)(F)F)C(=O)NC(C)=C2C#N)cc1` (stereo not given), which Potency is on record?
Its Potency is “inactive”.

With `COc1cc(O)c(C(CCN2CCCC(C)C2)c2cc(OC)c(OC)c(OC)c2)c(OC)c1` (stereo not given) as the compound, how does the Potency read?
The Potency was 1.88 µM (active).

For `COc1ccc(C2C=C(c3ccccc3)Nc3nc(NS(=O)(=O)c4ccccc4)nn32)cc1` (stereo not given), which Potency is on record?
The Potency was “inactive”.

With `COc1cccc(Nc2ccc3c(n2)C(C)(C(=O)NC2CCC2)CN(C)C3)c1` (stereo not given) as the compound, how does the Potency read?
The Potency was 15.3 µM (active).

With `CCOC(=O)c1cnc(-n2nc(C)cc2C)nc1NC1CCCC1` as the compound, how does the Potency read?
The Potency was 8.41 µM (active).

Which Potency does the source give for `Cc1noc(-c2cccc(OC3CN(S(=O)(=O)c4cn(C)cn4)C3)c2)n1` here?
Its Potency is “inactive”.

Which Potency does the source give for `CCOc1ccc2nc(C)cc(Nc3ccc4c(c3)OCCO4)c2c1` here?
Its Potency is 6.68 µM (active).

Which Potency does the source give for `O=C(O)c1cccc(C2CCCN(C(=O)c3ccccc3-n3cccn3)C2)c1` (stereo not given) here?
Its Potency is “inactive”.

For `COc1ccc(-c2ccc(SCc3ccccn3)nn2)cc1OC`, which Potency is on record?
Its Potency is “inactive”.

Which Potency does the source give for `COc1cccc(CN2CCC3(C2)NC(=O)c2ccccc2CO3)c1` (stereo not given) here?
Its Potency is “inactive”.

With `COc1ccc(/C=N/Nc2nc(Nc3ccccc3)nc(N3CCCC3)n2)cc1[N+](=O)[O-]` as the compound, how does the Potency read?
Its Potency is 6.68 µM (active).

For `CC(C)(C)c1ccc(OCCn2ccccc2=O)cc1`, which Potency is on record?
The Potency was “inactive”.

For `CC(C)(C)C1CCc2[nH]c3ccccc3c(=O)c2C1` (stereo not given), which Potency is on record?
The Potency was 1.88 µM (active).

Which Potency does the source give for `Cn1nc(C(F)(F)F)c(-c2cccc(C(F)(F)F)c2)c1NC(=O)Nc1ccc(F)cc1` here?
The Potency was 2.37 µM (active).

Which Potency does the source give for `Cc1nn2c(c1-c1ccccc1OCc1ccccc1)N(Cc1ccccc1)CCC2` here?
The Potency was 15.3 µM (active).

With `O=C1NC2(CCN(C(=O)c3ccc(C(F)(F)F)cc3)CC2)COc2ccccc21` as the compound, how does the Potency read?
Its Potency is 8.41 µM (active).

With `NC(=O)C1CCN(CC(=O)Nc2cccc(C(=O)Nc3cccc(C(F)(F)F)c3)c2)CC1` as the compound, how does the Potency read?
Its Potency is 6.68 µM (active).

For `Cc1ccc(-c2nc(CN3CCCC3=O)no2)cc1`, which Potency is on record?
The Potency was “inactive”.

For `COc1cc(Br)c(C(C)NC(=O)c2cccc(Br)c2)cc1OC` (stereo not given), which Potency is on record?
Its Potency is 2.11 µM (active).

For `COc1ccc(C(=O)NCc2nnc3c(-c4nc(C5CC5)no4)cccn23)c(C)c1`, which Potency is on record?
The Potency was “inactive”.
